# According to publication PMC7862700, “An all-to-all approach to the identification of sequence-specific readers for epigenetic DNA modifications on cytosine”:
# Experiments:
# Assay in all cases: DAPPL (digital affinity profiling via proximity ligation, sequencing); 10 mM Tris-HCl pH 7.5, 50 mM NaCl, 1 mM DTT, 4% glycerol, room temperature, 30 min; GST-TFs on glutathione beads, 16-mer random dsDNA library, 0.1% formaldehyde crosslink after washing; high values mean tight binding
# [1] = target: T1, FLI1 (Homo sapiens, UniProt Q01543 1-452); details: protein: recombinant; tags: N-terminal GST; dsDNA, one strand shown
# T1 sequence: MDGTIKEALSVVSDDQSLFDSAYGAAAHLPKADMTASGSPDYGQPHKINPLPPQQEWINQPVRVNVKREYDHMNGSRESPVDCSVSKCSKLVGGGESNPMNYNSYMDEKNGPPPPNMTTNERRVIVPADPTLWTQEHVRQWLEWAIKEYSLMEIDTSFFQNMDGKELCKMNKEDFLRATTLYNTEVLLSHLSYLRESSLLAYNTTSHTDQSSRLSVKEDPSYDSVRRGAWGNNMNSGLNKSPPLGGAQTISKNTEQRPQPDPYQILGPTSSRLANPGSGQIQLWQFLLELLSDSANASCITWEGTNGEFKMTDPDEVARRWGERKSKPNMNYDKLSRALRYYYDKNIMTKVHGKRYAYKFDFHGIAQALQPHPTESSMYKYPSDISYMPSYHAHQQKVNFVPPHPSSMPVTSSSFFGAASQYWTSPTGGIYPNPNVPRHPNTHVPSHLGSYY
# Method in brief: (§1)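 Each value of binding signal is a hexamer's read frequency for a factor divided by the same hexamer's frequency in the tag-only sample. Barcoded, bead-captured GST fusions of human transcription factors made in yeast were pooled with that sample and incubated with 200 nmole of a random double-stranded 16-mer DNA library in Tris/NaCl/DTT/glycerol buffer at room temperature for 30 min. Washing, 0.1% formaldehyde crosslinking, proximity ligation, PCR and Illumina NextSeq500 sequencing followed.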
# [2] = target: T2, ELK1 (Homo sapiens, UniProt P19419 1-428); details: protein: recombinant; tags: N-terminal GST; dsDNA, one strand shown
# T2 sequence: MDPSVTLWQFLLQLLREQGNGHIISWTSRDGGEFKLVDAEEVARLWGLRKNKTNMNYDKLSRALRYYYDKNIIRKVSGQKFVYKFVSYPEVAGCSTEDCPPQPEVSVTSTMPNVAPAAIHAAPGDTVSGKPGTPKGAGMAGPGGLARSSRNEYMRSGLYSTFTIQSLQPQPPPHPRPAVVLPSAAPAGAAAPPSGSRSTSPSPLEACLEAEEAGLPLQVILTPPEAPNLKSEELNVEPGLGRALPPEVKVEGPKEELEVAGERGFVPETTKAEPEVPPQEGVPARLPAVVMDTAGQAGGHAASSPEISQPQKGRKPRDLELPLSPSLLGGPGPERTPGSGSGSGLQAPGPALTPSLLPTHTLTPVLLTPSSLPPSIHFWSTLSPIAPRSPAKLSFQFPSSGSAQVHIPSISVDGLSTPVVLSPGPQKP
# Method in brief: as §1
# [3] = target: T3, GABPA (Homo sapiens, UniProt Q06546 1-454); details: protein: recombinant; tags: N-terminal GST; dsDNA, one strand shown
# T3 sequence: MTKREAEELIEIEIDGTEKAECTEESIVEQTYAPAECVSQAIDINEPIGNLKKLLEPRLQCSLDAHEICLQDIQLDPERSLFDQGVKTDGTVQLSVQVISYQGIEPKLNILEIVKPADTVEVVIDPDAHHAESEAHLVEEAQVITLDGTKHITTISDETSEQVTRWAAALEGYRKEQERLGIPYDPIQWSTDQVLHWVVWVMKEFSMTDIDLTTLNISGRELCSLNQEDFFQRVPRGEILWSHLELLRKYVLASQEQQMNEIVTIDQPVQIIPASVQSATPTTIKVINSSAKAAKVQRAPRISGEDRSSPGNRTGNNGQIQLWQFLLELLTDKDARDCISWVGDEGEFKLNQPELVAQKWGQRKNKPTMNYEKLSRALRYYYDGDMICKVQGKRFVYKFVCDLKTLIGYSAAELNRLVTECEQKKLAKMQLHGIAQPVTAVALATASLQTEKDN
# Method in brief: as §1
# [4] = target: T4, ERG (Homo sapiens, UniProt P11308 1-479); details: protein: recombinant; tags: N-terminal GST; dsDNA, one strand shown
# T4 sequence: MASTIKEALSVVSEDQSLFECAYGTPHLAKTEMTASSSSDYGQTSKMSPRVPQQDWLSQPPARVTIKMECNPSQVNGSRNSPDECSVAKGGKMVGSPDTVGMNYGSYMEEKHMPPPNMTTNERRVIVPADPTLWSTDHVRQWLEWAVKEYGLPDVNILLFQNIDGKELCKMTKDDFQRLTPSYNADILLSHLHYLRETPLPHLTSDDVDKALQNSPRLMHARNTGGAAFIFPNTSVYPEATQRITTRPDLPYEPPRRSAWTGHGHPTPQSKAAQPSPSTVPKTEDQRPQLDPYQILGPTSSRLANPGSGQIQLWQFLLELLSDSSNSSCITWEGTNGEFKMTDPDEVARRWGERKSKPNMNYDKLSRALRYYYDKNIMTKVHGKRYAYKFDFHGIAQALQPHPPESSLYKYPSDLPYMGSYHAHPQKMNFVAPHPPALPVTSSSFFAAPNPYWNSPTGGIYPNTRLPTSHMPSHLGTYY
# Method in brief: as §1
# [5] = target: ELF1 (Homo sapiens, UniProt P32519 1-619); details: protein: recombinant; tags: N-terminal GST; dsDNA, one strand shown
# Sequence of ELF1 (P32519 whole entry): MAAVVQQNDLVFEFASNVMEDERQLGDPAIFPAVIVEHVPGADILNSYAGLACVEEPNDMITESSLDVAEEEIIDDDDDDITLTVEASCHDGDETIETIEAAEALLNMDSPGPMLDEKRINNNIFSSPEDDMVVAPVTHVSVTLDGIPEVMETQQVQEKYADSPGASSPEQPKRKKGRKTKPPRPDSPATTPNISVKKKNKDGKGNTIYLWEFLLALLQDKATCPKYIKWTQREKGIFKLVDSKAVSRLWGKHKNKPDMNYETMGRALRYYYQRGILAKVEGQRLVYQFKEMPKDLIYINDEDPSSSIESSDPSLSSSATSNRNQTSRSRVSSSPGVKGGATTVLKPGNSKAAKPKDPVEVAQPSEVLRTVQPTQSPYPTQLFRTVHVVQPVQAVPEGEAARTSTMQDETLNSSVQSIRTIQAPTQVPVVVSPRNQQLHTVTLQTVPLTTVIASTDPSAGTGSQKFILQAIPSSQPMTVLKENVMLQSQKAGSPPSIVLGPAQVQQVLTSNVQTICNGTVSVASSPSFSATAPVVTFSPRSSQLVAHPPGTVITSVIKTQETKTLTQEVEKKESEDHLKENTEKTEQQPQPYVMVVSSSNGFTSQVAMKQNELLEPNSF
# Method in brief: as §1
# [6] = target: T5, EHF (Homo sapiens, UniProt Q9NZC4 1-300); details: protein: recombinant; tags: N-terminal GST; dsDNA, one strand shown
# T5 sequence: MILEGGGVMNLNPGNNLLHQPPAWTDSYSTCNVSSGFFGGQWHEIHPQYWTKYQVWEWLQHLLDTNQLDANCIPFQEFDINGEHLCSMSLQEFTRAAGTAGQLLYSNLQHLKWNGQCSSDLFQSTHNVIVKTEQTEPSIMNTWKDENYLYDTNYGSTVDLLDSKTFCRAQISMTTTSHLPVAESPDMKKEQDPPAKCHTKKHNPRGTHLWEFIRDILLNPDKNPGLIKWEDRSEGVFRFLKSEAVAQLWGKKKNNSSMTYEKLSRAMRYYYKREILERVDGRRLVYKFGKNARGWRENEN
# Method in brief: as §1
# [7] = target: SPI1 (Homo sapiens, UniProt P17947 1-270); details: protein: recombinant; tags: N-terminal GST; dsDNA, one strand shown
# Method in brief: as §1
# [8] = target: SPIB (Homo sapiens, UniProt Q01892 1-262); details: protein: recombinant; tags: N-terminal GST; dsDNA, one strand shown
# Sequence of SPIB (Q01892 whole entry): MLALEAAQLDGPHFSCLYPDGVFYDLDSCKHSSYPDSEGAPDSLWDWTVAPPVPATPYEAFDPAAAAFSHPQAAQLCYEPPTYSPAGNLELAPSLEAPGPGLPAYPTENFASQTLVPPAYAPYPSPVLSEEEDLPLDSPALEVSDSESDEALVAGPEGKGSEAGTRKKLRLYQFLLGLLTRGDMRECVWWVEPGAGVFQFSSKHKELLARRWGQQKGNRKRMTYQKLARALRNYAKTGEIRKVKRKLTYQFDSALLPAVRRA
# Method in brief: as §1
# [9] = target: T6, ELK3 (Homo sapiens, UniProt P41970 1-407); details: protein: recombinant; tags: N-terminal GST; dsDNA, one strand shown
# T6 sequence: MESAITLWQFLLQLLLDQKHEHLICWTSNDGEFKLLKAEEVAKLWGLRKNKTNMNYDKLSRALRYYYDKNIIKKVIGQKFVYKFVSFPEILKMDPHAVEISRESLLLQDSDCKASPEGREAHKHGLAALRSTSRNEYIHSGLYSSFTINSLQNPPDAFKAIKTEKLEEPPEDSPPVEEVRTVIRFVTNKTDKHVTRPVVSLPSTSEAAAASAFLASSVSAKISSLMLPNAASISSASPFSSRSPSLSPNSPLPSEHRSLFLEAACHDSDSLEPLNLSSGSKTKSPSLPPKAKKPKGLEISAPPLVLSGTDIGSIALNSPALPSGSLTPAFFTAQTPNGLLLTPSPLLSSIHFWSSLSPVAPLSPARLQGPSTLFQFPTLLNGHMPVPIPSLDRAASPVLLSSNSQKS
# Method in brief: as §1
# [10] = target: T7, FEV (Homo sapiens, UniProt Q99581 1-238); details: protein: recombinant; tags: N-terminal GST; dsDNA, one strand shown
# T7 sequence: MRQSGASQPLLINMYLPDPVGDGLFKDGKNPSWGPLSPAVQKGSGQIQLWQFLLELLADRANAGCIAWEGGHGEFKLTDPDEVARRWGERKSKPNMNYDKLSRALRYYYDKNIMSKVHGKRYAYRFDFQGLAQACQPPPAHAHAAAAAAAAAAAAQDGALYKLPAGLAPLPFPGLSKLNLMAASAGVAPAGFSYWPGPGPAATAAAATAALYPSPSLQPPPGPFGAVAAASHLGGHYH
# Method in brief: as §1
# [11] = target: ETV5 (Homo sapiens, UniProt P41161 1-510); details: protein: recombinant; tags: N-terminal GST; dsDNA, one strand shown
# Sequence of ETV5 (P41161 whole entry): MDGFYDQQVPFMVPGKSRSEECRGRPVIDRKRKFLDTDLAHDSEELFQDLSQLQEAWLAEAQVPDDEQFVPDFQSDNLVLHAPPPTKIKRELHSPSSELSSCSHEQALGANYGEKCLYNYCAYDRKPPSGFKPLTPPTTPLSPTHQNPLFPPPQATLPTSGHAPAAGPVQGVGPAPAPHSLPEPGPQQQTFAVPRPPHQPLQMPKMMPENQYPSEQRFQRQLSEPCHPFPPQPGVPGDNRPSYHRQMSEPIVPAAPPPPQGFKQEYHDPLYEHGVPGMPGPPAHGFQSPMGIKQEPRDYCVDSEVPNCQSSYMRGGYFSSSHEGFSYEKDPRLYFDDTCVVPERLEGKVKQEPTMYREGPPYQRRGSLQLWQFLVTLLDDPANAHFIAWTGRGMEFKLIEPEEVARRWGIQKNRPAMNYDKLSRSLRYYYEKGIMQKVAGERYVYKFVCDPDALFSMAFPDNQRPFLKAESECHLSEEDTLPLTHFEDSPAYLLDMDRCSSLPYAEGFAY
# Method in brief: as §1
# [12] = target: HSF1 (Homo sapiens, UniProt Q00613 1-529); details: protein: recombinant; tags: N-terminal GST; chain copies: 3; dsDNA, one strand shown
# Sequence of HSF1 (Q00613 whole entry): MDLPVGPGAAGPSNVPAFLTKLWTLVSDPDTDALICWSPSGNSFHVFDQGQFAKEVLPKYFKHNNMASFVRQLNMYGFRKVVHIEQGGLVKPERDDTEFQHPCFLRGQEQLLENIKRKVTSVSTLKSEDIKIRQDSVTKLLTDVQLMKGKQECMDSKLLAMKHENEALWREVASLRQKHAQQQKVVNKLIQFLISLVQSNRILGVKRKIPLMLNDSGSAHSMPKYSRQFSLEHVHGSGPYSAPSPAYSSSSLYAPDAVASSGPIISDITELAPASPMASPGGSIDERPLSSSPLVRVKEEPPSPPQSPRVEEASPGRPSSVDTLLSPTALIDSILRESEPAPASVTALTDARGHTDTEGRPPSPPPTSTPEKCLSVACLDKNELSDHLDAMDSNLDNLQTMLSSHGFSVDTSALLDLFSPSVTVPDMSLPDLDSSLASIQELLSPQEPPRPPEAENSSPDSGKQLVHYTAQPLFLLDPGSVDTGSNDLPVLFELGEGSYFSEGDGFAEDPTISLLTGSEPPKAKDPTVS
# Method in brief: as §1
# [13] = target: T8, SPIC (Homo sapiens, UniProt Q8N5J4 1-248); details: protein: recombinant; tags: N-terminal GST; dsDNA, one strand shown
# T8 sequence: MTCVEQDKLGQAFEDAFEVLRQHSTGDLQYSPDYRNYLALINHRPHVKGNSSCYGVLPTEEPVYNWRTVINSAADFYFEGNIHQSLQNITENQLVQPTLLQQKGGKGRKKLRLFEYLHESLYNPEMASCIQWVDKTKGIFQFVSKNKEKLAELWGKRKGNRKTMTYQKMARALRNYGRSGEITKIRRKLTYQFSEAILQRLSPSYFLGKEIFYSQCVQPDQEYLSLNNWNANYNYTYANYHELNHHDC
# Method in brief: as §1
# [14] = target: ELF4 (Homo sapiens, UniProt Q99607 1-663); details: protein: recombinant; tags: N-terminal GST; dsDNA, one strand shown
# Sequence of ELF4 (Q99607 whole entry): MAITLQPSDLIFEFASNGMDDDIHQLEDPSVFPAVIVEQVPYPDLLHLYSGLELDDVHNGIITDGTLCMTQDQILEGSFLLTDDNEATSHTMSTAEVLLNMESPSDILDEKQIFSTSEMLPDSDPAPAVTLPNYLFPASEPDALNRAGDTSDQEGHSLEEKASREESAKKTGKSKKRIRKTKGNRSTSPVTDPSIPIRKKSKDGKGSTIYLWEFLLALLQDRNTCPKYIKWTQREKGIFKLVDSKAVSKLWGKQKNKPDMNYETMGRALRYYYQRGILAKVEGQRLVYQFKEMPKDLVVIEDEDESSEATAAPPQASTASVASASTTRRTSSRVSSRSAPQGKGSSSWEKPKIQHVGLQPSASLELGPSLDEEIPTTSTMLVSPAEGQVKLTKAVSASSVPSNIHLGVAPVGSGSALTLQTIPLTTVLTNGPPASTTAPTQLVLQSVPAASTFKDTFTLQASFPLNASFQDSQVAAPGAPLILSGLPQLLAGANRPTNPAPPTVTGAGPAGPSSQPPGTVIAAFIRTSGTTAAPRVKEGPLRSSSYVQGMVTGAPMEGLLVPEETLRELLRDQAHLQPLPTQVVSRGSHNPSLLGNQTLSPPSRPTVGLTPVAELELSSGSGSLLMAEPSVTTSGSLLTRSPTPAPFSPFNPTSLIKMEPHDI
# Method in brief: as §1
# [15] = target: T9, ELK4 (Homo sapiens, UniProt P28324-2 1-405); details: protein: recombinant; tags: N-terminal GST; dsDNA, one strand shown
# T9 sequence: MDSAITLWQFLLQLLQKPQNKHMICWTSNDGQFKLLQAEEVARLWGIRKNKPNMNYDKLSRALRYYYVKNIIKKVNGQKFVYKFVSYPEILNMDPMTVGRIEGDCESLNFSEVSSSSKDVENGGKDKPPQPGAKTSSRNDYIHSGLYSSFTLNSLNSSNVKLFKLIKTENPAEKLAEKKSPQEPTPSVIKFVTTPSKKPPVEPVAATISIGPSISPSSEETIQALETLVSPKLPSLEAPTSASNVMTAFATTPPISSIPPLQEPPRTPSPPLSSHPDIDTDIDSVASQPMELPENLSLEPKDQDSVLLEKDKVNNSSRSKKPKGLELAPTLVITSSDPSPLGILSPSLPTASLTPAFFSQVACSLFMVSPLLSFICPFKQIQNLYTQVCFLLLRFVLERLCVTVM
# Method in brief: as §1
# [16] = target: T10, ETV2 (Homo sapiens, UniProt O00321 1-342); details: protein: recombinant; tags: N-terminal GST; dsDNA, one strand shown
# T10 sequence: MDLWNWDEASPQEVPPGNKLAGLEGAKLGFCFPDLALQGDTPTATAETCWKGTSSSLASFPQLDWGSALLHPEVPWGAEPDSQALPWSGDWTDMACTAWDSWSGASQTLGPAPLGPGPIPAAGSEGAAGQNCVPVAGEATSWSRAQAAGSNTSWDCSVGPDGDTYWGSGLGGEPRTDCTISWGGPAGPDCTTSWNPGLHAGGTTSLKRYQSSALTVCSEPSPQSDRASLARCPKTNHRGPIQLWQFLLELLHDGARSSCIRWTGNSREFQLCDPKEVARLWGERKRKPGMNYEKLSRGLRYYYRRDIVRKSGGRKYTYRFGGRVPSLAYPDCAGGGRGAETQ
# Method in brief: as §1
# [17] = target: T11, ELF3 (Homo sapiens, UniProt P78545 1-371); details: protein: recombinant; tags: N-terminal GST; dsDNA, one strand shown
# T11 sequence: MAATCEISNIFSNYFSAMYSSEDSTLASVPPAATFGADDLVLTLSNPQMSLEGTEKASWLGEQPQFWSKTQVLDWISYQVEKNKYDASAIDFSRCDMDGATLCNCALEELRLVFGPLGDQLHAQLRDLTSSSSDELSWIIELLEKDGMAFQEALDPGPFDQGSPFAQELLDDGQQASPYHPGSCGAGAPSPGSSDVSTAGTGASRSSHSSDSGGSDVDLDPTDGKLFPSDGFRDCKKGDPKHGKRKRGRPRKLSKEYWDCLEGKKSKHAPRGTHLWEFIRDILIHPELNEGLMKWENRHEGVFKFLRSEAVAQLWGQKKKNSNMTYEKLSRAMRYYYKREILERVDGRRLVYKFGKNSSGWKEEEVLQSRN
# Method in brief: as §1
# [18] = target: CRX (Homo sapiens, UniProt O43186 1-299); details: protein: recombinant; tags: N-terminal GST; dsDNA, one strand shown
# Sequence of CRX (O43186 whole entry): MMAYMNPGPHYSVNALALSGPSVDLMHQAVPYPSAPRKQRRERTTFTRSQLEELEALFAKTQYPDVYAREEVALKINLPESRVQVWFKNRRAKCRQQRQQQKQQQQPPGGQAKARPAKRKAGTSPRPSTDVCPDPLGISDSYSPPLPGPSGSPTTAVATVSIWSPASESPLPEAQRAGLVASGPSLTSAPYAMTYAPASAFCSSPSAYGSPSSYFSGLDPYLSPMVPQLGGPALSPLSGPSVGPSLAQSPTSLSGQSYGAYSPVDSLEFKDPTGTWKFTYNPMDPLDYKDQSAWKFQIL
# Method in brief: as §1
# [19] = target: ETV1 (Homo sapiens, UniProt P50549 1-477); details: protein: recombinant; tags: N-terminal GST; dsDNA, one strand shown
# Sequence of ETV1 (P50549 whole entry): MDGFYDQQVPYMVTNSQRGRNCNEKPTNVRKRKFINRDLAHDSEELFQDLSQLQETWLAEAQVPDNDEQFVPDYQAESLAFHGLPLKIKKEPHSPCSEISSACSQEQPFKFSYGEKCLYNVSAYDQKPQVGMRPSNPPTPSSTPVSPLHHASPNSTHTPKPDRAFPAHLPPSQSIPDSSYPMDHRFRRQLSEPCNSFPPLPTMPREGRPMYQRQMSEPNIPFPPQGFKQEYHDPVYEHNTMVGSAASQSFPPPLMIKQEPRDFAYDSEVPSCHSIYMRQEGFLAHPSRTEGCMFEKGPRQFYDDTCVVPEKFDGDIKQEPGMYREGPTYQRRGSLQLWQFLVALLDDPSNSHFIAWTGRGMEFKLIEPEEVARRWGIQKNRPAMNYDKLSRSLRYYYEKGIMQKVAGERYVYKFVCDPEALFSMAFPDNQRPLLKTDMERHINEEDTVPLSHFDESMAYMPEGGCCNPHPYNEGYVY
# Method in brief: as §1
sequence,measurement,setting,value
AGCTCT,binding signal,[1],"1.19 fold enrichment (6-mer frequency, TF over GST control)"
same,binding signal,[2],"1.25 fold enrichment (6-mer frequency, TF over GST control)"
same,binding signal,[3],"1.17 fold enrichment (6-mer frequency, TF over GST control)"
same,binding signal,[4],"1.11 fold enrichment (6-mer frequency, TF over GST control)"
same,binding signal,[5],"1.23 fold enrichment (6-mer frequency, TF over GST control)"
same,binding signal,[6],"1.18 fold enrichment (6-mer frequency, TF over GST control)"
same,binding signal,[7],"1.04 fold enrichment (6-mer frequency, TF over GST control)"
same,binding signal,[8],"1.04 fold enrichment (6-mer frequency, TF over GST control)"
same,binding signal,[9],"1.15 fold enrichment (6-mer frequency, TF over GST control)"
same,binding signal,[10],"1.19 fold enrichment (6-mer frequency, TF over GST control)"
same,binding signal,[11],"1.15 fold enrichment (6-mer frequency, TF over GST control)"
same,binding signal,[12],"1.25 fold enrichment (6-mer frequency, TF over GST control)"
same,binding signal,[13],"1.24 fold enrichment (6-mer frequency, TF over GST control)"
same,binding signal,[14],"1.21 fold enrichment (6-mer frequency, TF over GST control)"
same,binding signal,[15],"1.22 fold enrichment (6-mer frequency, TF over GST control)"
same,binding signal,[16],"1.14 fold enrichment (6-mer frequency, TF over GST control)"
same,binding signal,[17],"1.21 fold enrichment (6-mer frequency, TF over GST control)"
same,binding signal,[18],"1.41 fold enrichment (6-mer frequency, TF over GST control)"
same,binding signal,[19],"1.25 fold enrichment (6-mer frequency, TF over GST control)"
